Nine compounds from PubChem BioAssay (NCATS) can be followed below.

Records with an inconclusive call do not appear. Where a call stands in place of a potency, no number is given. The source made the active and inactive calls. Calls follow the shape of the dose curve; as a rule, active = well fitted cell-killing curve with a large enough effect; inconclusive = small, poorly fitted or top-dose-only effect, or effect the other way; inactive = no such curve, though single readings can be large or run the other way.
Potency is read from the fitted curve at half-maximal effect.

The assay can be described thus: Viability qHTS for spleen associated tyrosine kinase inhibitor (SYKi) naive MV4-11 cells (AID 1963823). Also: nearly all actives have a fitted effect of over 40% in size. The settings on record: MV4-11 AML viability, CellTiter-Glo luminescence, 72 h; series mostly up to 45 µM. In outline: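 CellTiter-Glo luminescence, 10 min room-temperature incubation, gave viability. Cells: naive MV4-11 (500/well), treated 72 hr at 37 C, 5% CO2.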
On the technique in general: Quantitative high-throughput screening tests each substance at several concentrations.
`C[C@@H]1O[C@@H](O[C@@H]2CO[C@@H](O[C@H]3CC[C@@]4(C)C(CC[C@]5(C)C4CC=C4[C@@H]6CC(C)(C)CC[C@]6(C(=O)O[C@@H]6O[C@H](CO)[C@@H](O)[C@H](O)[C@H]6O)CC[C@]45C)[C@]3(C)CO)[C@H](O)[C@H]2O[C@@H]2O[C@H](CO)[C@@H](O)[C@H](O)[C@H]2O)[C@H](O)[C@H](O)[C@H]1O` (some centres undefined): the viability (% of control) is 57.4% [at 9.25 µM] (inactive).
Turning to `COc1cc(O)cc(C)c1C(=O)OC1C(CO)OC(OC2C(O)C(O)C(O)C(O)C2O)C(O)C1O` (centres undefined), the Potency result was “inactive”.
The same measure, in the same setting: under `CC(C)c1cc2c(c(O)c1O)[C@@]13CCCC(C)(C)C1[C@@H](O)[C@@H]2OC3=O` (some centres undefined) stands 4.53 µM (active); under `C[C@@H]1C(=O)O[C@H](C)[C@H]1CC(=O)[C@](C)(O)[C@H]1CC[C@@]2(O)C3=CC(=O)[C@@H]4C[C@@H](O)[C@@H](O)C[C@]4(C)C3CC[C@]12C` (some centres undefined), “inactive”.
On the same count and under the same terms, under `COc1cc2c(cc1-c1c(C)noc1C)ncc1[nH]c(=O)n(C(C)c3ccccn3)c12` (centres undefined) stands 0.326 µM (active); under `CN(C)C(=O)COC(=O)c1cc(-c2ccc(C3CCNCC3)cc2)c2ccc(-c3ccc(C(F)(F)F)cc3)cc2c1`, 4.61 µM (active); under `C=C(C)C1CCC2(C(=O)O)CCC3(C(=O)O)C(CCC4C5(C)CCC(O)C(C)(C(=O)O)C5CCC43C)C12` (centres undefined), “inactive”.
As for `CC1CC(=O)[C@]2(O)C(C(=O)OCCc3ccc(O)c(O)c3)=CO[C@@H](O[C@@H]3O[C@H](CO)[C@@H](O)[C@H](O)[C@H]3O)[C@H]12` (some centres undefined), the Potency result was “inactive”.
On the same count and under the same terms, under `CC(C)C1NC(=O)CNC(=O)C2CCCN2C(=O)C(Cc2c[nH]c3ccccc23)NC(=O)CNC(=O)C(Cc2ccc(O)cc2)NC(=O)CNC1=O` (centres undefined) stands “inactive”.
